# Measurements as given in PubChem BioAssay (NCI).
# This is part of a sample that, as a whole, favours compounds with a hit. Of some 83,000 tested, about 20% had one in any assay.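 Compound tested at a single concentration for 48 hours in 96-well plates; a percent growth value below 10 was scored as active.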 Calls of active or inactive are those of the source.
# Test system: MDA-MB-468 breast
# Experiment: NCI-60 one-dose screen, 48 h (100 = growth as untreated, 0 = no growth, -100 = all killed)
# Details: 10 µM unless noted
row,Structure (SMILES),growth
1,C=C1C(=O)O[C@H]2[C@H]1CC/C(COC(=O)NCc1ccc(Cn3c(=O)sn(CCCCC)c3=O)cc1)=C\CC[C@@]1(C)O[C@@H]21,3.66% (active)
2,O=[N+]([O-])c1ccc(Sc2ncccn2)c([N+](=O)[O-])c1,5.95% (active)
3,CCN(CC)CCN1C(=O)c2c(c3c4cc(Br)ccc4[nH]c3c3ccc4ccccc4c23)C1=O,-80.7% (active)
4,CC(C)(C)c1cnc(CSc2cnc(NC(=O)C3CCNCC3)s2)o1,-43.7% (active)
5,COc1ccc(-c2nn(-c3cccc(NC(=O)Nc4cc(C(F)(F)F)cc(C(F)(F)F)c4)c3)cc2-c2ccncc2)cc1Cl,17.7% (inactive)
6,O=[N+]([O-])c1cccc(-c2nc3sccn3c2-c2ccnc(NCCCNS(=O)(=O)c3ccc(C(F)(F)F)cc3)n2)c1,22.8% (inactive)
7,N=C1N=C(N)CS1,103% (inactive)
8,CCCCNC(=O)Oc1ccc(/C(=C(/C)Cc2ccc(OC)cc2)c2ccc(OCCN(CC)CC)cc2)cc1,76.3% (inactive)
9,O=C1NC(=S)S/C1=C\c1cccc([N+](=O)[O-])c1,106% (inactive)
10,N#Cc1c(-c2cccc(F)c2)cc(-c2cccnc2)[nH]c1=O,106% (inactive)
11,CCCCCCCCCCCCCCCCS(=O)(=O)Nc1cc(C(=O)NN)cc(C(=O)NN)c1,45.2% (inactive)
12,Cc1nccc2c3ccc(OCc4cn(-c5ccc(Br)cc5)nn4)cc3n(CC(C)C)c12,5.61% (active)
13,O=C(c1ccc(O)cc1)c1ccc(O)cc1,110% (inactive)
14,CCn1c2ccc(/C=N/OCCCN(C)C)cc2c2cc(/C=N/OCCCN(C)C)ccc21,-66.6% (active)
